Measured values: PubChem BioAssay AID652174 (National Center for Advancing Translational Sciences (NCATS), 2013)
Calls of active or inactive are those of the source. Calls come from the whole dose curve; as a rule, active = well fitted curve in the direction sought with a large enough effect; inactive = no such curve, though single readings can be large or run the other way.

These compounds were tested against Ubiquitin carboxyl-terminal hydrolase 2 (Homo sapiens) (UniProt O75604) (assay: Confirmation Assay for Inhibitors of Ubiquitin-specific Protease USP2a Using CHOP2 as the Reporter: SAR). Conditions: USP2 core, Ub-CHOP2 reporter, fluorescence 485/531.
Source text: Homeostasis of cellular proteins is maintained through a combination of synthesis and degradation. The pathway that accounts for the majority of protein degradation is the ubiquitin-proteasomal pathway. Ubiquitin (Ub) is highly conserved in all cells and the generation of a multi-Ub chain typically targets proteins for degradation by the proteasome. However, ubiquitination is highly reversible and dynamic. Deubiquitination, the reverse process, is catalyzed through the action of enzymes referred to as isopeptidases or deubiquitinating enzymes (DUBs). This group of enzymes is collectively responsible for maintaining adequate pools of free ubiquitin and regulating the ubiquitination status of cellular proteins. […] Thus, this coupled assay gives a fluorescent read-out at excitation/emission wavelengths of 485/531. […]
The assay buffer, prepared fresh at the day of the assay, contains 20mM Tris-HCl pH 8.0, 2mM CaCl2, 2mM beta-Mercaptoethanol, 0.05% CHAPS. […] Plates were read after 60min RT incubation on a ViewLux (Perkin Elmer) plate reader using the following wavelengths Ex 485nm /Em 531nm. […] Concentration-response curves were fitted to the normalized data and the concentration-response curves were then classified based on curve quality (r2), response magnitude and degree of measured activity. The time zero reading was used to flag fluorescence artifacts. […]

Chain of Ubiquitin carboxyl-terminal hydrolase 2 (Homo sapiens) (O75604 whole entry, looked up): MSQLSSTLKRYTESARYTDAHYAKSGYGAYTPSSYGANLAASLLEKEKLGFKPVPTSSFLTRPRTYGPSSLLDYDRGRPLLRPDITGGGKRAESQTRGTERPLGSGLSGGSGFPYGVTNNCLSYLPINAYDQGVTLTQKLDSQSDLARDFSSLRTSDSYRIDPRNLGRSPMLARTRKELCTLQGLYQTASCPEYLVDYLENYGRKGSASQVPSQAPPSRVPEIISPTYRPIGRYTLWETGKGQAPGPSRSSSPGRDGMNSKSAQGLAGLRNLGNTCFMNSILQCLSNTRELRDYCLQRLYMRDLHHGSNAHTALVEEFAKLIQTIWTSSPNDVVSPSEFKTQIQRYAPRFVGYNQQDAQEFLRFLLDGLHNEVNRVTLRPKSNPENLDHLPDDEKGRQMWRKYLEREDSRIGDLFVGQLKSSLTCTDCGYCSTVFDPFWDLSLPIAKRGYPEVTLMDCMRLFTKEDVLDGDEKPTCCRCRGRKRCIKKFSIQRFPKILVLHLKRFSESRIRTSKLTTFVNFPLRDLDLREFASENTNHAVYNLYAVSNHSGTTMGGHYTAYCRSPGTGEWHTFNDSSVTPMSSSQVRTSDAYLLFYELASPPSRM

Structure (SMILES) | Potency
Cc1ccc(S(=O)(=O)Nc2ccccc2C(=O)Nc2nc(-c3ccc(Cl)cc3)cs2)cc1 | 5.65 µM (active)
Cc1ccc(S(=O)(=O)Nc2ccccc2C(=O)Nc2nc(-c3ccccc3)cs2)cc1 | 11.3 µM (active)
